Measurements as given in PubChem BioAssay (NCATS).
Records with an inconclusive call do not appear. Entries that show only a call come without a potency. Active and inactive are the calls of the source. Unless noted, the call rests on the fitted dose curve; in most records, active means well fitted curve in the direction sought with a large enough effect; inconclusive means small, poorly fitted or top-dose-only effect, or another doubt; inactive means no such curve, though single readings can be large; an effect the other way counts as inactive or inconclusive.

What was measured:
[1] = target: Calcium and integrin-binding protein 1 (Homo sapiens) (UniProt Q99828); experiment: Primary qHTS for Identification of Calcium Integrin Binding Protein 1 (CIB1) Competitor (AID 1508620);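 further: GST tagged CIB1 binding a fluorescein labelled alphaIIb integrin peptide tracer; top concentration of the series differs between compounds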
Procedure, shortened: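 CIB1-GST (1 uM final) and compound incubated 15 min at room temperature before adding FITC-alphaIIb peptide tracer (100 nM final). Competition for binding read by fluorescence polarization (ex 480, em 540) after another 15 min at room temperature.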

[2] = target: Cytochrome P450 2D6 (Homo sapiens) (UniProt P10635); experiment: Cytochrome P450 family 2 subfamily D member 6 (CYP2D6) small molecule antagonists: luciferase biochemical (cell-free) qHTS assay (AID 1645840; active means well fitted curve in the direction sought with a large enough effect in the repeat runs; an effect the other way counts as inactive or inconclusive; further: nearly all actives have a fitted effect of over 55% in size; further: potency means the concentration at half of the fitted maximal effect)
Procedure, shortened: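 P450-Glo CYP2D6 system: proluciferin substrate converted by enzyme to luciferin, read by luminescence proportional to activity. Enzyme-substrate mix with compound 10 min at room temperature, then NADPH regeneration 1 h before detection reagent.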

Cytochrome P450 2D6 (Homo sapiens), sequence (P10635 whole entry, looked up): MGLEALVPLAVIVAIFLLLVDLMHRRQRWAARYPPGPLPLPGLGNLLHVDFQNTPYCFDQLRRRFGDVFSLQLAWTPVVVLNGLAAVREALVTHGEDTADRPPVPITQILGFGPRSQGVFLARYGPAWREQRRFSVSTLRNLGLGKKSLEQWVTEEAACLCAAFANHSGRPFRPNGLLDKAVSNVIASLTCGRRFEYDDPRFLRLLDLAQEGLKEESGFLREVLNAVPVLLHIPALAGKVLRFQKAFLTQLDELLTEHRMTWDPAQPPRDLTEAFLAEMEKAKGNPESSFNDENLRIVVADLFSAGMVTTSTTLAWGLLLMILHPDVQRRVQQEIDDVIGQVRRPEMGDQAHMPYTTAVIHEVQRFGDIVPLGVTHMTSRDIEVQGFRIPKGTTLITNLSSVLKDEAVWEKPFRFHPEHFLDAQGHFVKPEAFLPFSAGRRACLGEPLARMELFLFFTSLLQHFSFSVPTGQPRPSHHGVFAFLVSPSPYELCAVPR
Calcium and integrin-binding protein 1 (Homo sapiens), sequence (Q99828 whole entry, looked up): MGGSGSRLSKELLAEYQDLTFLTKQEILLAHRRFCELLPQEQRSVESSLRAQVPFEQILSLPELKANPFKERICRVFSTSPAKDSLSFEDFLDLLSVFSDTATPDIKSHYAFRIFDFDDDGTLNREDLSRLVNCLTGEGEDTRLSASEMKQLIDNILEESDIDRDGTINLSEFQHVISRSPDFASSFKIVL

Compound	Potency [1]	Potency [2]
CN1CCC(c2cn(C)c3ccc(OS(=O)(=O)c4c(F)cccc4F)cc23)CC1	inactive	12 µM (active)
Nc1nc2c(c(N3CC[C@@H](N)C3)n1)CCCc1ccccc1-2	inactive	3.38 µM (active)
Fc1ccc(N2CCCCC2)c(NC(=S)c2ccncc2)c1	inactive	1.69 µM (active)
Cc1cc(N2CCOCC2)ccc1Nc1nc(NC2CCCCC2)c2[nH]cnc2n1	inactive	inactive
O=C(NCC1(N2CCN(c3ccccc3)CC2)CCOCC1)c1cccnc1Sc1ccccc1	inactive	inactive
CC(C)OC(=O)N1CCC(Oc2ncnc3c2cnn3-c2ccc(S(C)(=O)=O)cc2F)CC1	inactive	inactive
O=c1cc(OCc2ccc(F)cc2)ccn1-c1ccc(OCCN2CCCC2)cc1	inactive	16.9 µM (active)
CCCC(Nc1nc(-c2ccc(NC(=O)NCC)c(OC)c2)ncc1C)c1cccnc1 (stereo unspecified)	inactive	5.35 µM (active)
C[C@@H]1C[C@H](C)CN(CCC(=O)Nc2ccc(Br)cc2)C1	inactive	0.0674 µM (active)
Fc1ccc(-c2nc(C3CCNCC3)sc2-c2ccnc(NC3CC3)n2)cc1	inactive	6.01 µM (active)
COc1cc2nc(C3CC3)nc(N3CCN(c4ccccc4OC)CC3)c2cc1OC	inactive	21.3 µM (active)
CN(C)C(=O)COC(=O)c1cc(-c2ccc(C3CCNCC3)cc2)c2ccc(-c3ccc(C(F)(F)F)cc3)cc2c1	inactive	10.7 µM (active)
N#CC(CCCN1CCN(/N=C/c2cccnc2)CC1)(c1ccccc1)c1ccccc1	inactive	0.849 µM (active)
